Experimental data published in PubChem BioAssay AID1053197 (The Scripps Research Institute Molecular Screening Center, 2014).
Several values for one entry are separate records, joined by “and”; a condition that tells them apart may be missing. Identical values can stand only once. In all, about 370,000 compounds went through this assay and about 2,600 (0.7%) were called active. For the sample, actives were picked, then their nearest neighbours and some compounds at random. A number with no mark means an inactive call.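 The calls were made as follows: active = inhibition above a cutoff: mean of compounds within the control limits plus 3 SD of those (cut at about 17% in these data); inactive = the rest.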

The compounds below were run against Sialate O-acetylesterase (Homo sapiens) (UniProt Q9HAT2) (assay: blockers of sialate O-acetylesterase activity-probe labeling – biochemical, fluorescence polarization, FP-Rh probe, 1536-well HTS, primary screen (AID 1053197;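 also: 0% = plate median of compound wells and 100% = probe without SIAE protein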)). Conditions: SIAE FP-Rh probe binding, at 9.66 µM, hits give high values.
Chain of Sialate O-acetylesterase (Homo sapiens) (Q9HAT2 whole entry, looked up): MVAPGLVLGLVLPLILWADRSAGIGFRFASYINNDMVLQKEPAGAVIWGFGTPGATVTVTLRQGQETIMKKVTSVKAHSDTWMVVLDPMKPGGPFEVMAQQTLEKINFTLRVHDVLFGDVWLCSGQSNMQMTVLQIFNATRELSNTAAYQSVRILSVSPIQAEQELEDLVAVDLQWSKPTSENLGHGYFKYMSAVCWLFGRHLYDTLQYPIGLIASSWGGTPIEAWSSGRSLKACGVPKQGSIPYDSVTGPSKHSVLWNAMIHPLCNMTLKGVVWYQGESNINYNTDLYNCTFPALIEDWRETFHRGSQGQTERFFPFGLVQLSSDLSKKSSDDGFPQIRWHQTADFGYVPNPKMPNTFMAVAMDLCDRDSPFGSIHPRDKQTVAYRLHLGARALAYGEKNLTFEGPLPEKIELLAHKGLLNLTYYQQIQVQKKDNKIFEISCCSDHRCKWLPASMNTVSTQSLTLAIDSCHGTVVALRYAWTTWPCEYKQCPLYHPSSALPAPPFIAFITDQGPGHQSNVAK
Compound `CCOC(=O)C1(CCc2ccccc2)CCN(Cc2ccco2)CC1` has an inhibition of 2.93%. `Cc1ccnc(-n2c(C)cc(/C=C3\C(=O)NC(=S)N(C)C3=O)c2C)c1` was tested, and the inhibition was 0.93%. With `CN(C)C(=O)Oc1cc(OC(=O)N(C)C)cc(C(O)CNC(C)(C)C)c1` (stereo not given) the inhibition was -1.59% and 2.18%. With `CC(C)c1ccc(-n2c(O)c(/C=N/N3CCOCC3)c(=O)[nH]c2=S)cc1` the inhibition was 24.9% (active). Compound `COC(=O)C1=C(c2ccc(F)cc2OCc2ccccc2)C[C@@H]2CC[C@H]1N2C(=O)NCc1ccc2[nH]ccc2c1` has an inhibition of -4.35%. In the case of `Nc1ccc(C(=O)N/N=C2/CN3CCC2CC3)cc1`, the inhibition is reported as 21.4% (active). `Cc1cc(C(=O)OCC(=O)Nc2c(F)cccc2F)c(C)n1C1CC1` gave an inhibition of -0.24%. With `c1cc2c(c(NC3=NCCCS3)c1)CCCC2` the inhibition was 2.24%. `O=S(=O)(c1ccccc1)N1CCC2CCNC2C1` (stereo not given) gave an inhibition of -2.28%. Work on `CO[C@H]([C@H](C)/C=C/N(C)C=O)[C@@H](C)C(=O)CC[C@H](C)[C@H](O)[C@H](C)[C@H]1OC(=O)/C=C/C(C)=C/[C@H](O)[C@H](OC)C[C@@H]2C=CC[C@@H](C[C@H](OC)[C@@]3(CO3)[C@@H](OC)C[C@@H](OC)[C@@H]1C)O2` yielded an inhibition of 9.94%. Compound `COC(=O)COc1cc(C)cc2oc(=O)c3c(c12)CCCC3` has an inhibition of -2.75%. `O=c1[nH]c(=S)n(C2CC2)c(O)c1/C=N/N1CCOCC1` was tested, and the inhibition was -9.2%. With `Cc1cccc(-n2c(O)c(/C=N/N3CCOCC3)c(=O)[nH]c2=S)c1` the inhibition was 1.16%. `Cc1cc(C=C2C(=O)NC(=O)NC2=O)c(C)n1-c1ccncc1` was tested, and the inhibition was 17.8% (active). `CCN(CC)C(=O)c1ccc(NC(=O)c2sccc2-c2ccccc2)cc1` gave an inhibition of -4.91%.
